The entries come from a sample that favours hits as a whole.
NOMO-1 viab: NOMO-1 AML cell viability reduction, primary screen, STK33 inhibitor project, CellTiter-Glo luminescence; NOMO-1 AML viability, 72 h; inhibition, % (test concentration not listed); 37,000 compounds, 7.5% hits; AID 2330, 2010; in the data active = inhibition above about 80%; inconclusive = no clear call, values can overlap the other calls
YB-1 expr inh: inhibitors of YB-1 gene expression, primary screen, cell-based, fluorescence | delta delta Cp (YB-1 minus CDIP) (concentration not given with the values) | U2OS, qRT-PCR YB-1 vs CDIP delta delta Cp, 16 h; hits give high values; zero = DMSO, each unit about twofold | 30,000 compounds, 0.37% hits;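 active = delta delta Cp rounded down to an integer at or above 3, about 3 SD of DMSO wells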;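 note: higher means less YB-1 transcript or more CDIP transcript relative to DMSO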
ROS inducer: ROS inducers in U2OS cancer cells, primary screen, cell-based, H2DCF-DA fluorescence. U2OS ROS induction. ROS induction (% of piperlongumine), % at 10 µM. 46,000 compounds, 2% hits. AID 624156, 2012; in the data active = ROS induction above about 79%, passing the limit was not always enough; inconclusive = no clear call, values can overlap the other calls;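 note: 0% = DMSO vehicle median and 100% = reference compound median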
PD-1 reversal: activators reversing PD-1 mediated T-cell inhibition, primary screen, luminescence, primary human CD4 T cells, PD-L1 beads | CellTiter-Glo 96 h | activation, % (no concentration beside the values) | 29,000 tested, under 10 active | AID 2316, 2010; call rule not given here;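 note: 0% = median vehicle wells and 100% = positive control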
MITF inhib: inhibitors of MITF, primary screen, MITF inhibitor project, cell-based, luminescence. TRPM1 promoter luciferase, 24 h. inhibition, % (test concentration not listed). 37,000 compounds, 0.28% hits. AID 2240, 2010; in the data active = inhibition above about 85%; inconclusive = no clear call, values can overlap the other calls; inactive = below about 68%;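 note: human melanocyte line stably carrying TRPM1 promoter luciferase reporter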
* hit, by the source's call.

Results for COc1cc2c(cc1OC)N1C(=O)C[C@]34C=CCN5CC[C@@H]2[C@@H](CC3)[C@]514 ?
YB-1 expr inh: 0.162; ROS inducer: 86.2*

How did O=C(CCS(=O)(=O)c1nc(-c2ccccc2)cc(C(F)(F)F)n1)Nc1ccc(Cl)cc1Cl do in these assays?
NOMO-1 viab: 125.5*; ROS inducer: 100.6*; PD-1 reversal: -16.3; MITF inhib: 9.6

How did CC(=O)N1Cc2ccccc2C[C@@]2(N=C(c3ccc(OCCCO)cc3)O[C@H]2c2ccccc2)C1=O do in these assays?
YB-1 expr inh: 0.0195; ROS inducer: 78.7*

How did O=C(COc1cccc(NC(=O)c2ccc([N+](=O)[O-])cc2)c1)c1ccc(F)cc1 do in these assays?
NOMO-1 viab: 45.7; MITF inhib: 33.4

Results for O=C(NC(=S)NCc1cccnc1)c1ccc(-c2cccc(Cl)c2Cl)o1 ?
NOMO-1 viab: 12.7; ROS inducer: -3.4; PD-1 reversal: 1.8; MITF inhib: -36.4

What do the screens show for `COc1ccc(S(=O)(=O)Nc2ccc3c(c2)CC(=O)N([C@@H](C)CO)C[C@H](C)[C@H](CN(C)Cc2ccc(C(F)(F)F)cc2)O3)cc1`?
NOMO-1 viab: 108.3*; YB-1 expr inh: 0.0509; ROS inducer: 26.1; PD-1 reversal: 2.6; MITF inhib: 30.8

Results for CCCCN1C(=O)C(O)(CC(=O)c2ccccn2)c2ccccc21 (configuration not stated) ?
NOMO-1 viab: 125.4*; ROS inducer: -11.4; PD-1 reversal: -1.4; MITF inhib: -2.8

What do the screens show for `Cc1ccc(S(=O)(=O)Nc2ccc3c(c2)C(=O)N([C@H](C)CO)C[C@H](C)[C@@H](CN(C)S(=O)(=O)c2ccccc2)OCCCC[C@@H](C)O3)cc1`?
NOMO-1 viab: 20.2; YB-1 expr inh: -0.222; ROS inducer: 136.8*; MITF inhib: 15.7

What do the screens show for `Cn1c(SCC(=O)c2ccc(Cl)cc2)nnc1-c1ccncc1`?
NOMO-1 viab: -9.6; ROS inducer: -0.5; PD-1 reversal: 1.8; MITF inhib: -29.5

What do the screens show for `CC1(C)CC(=O)C2=C(C1)NC(Nc1nc3ccccc3o1)=NC2c1ccccc1` (configuration not stated)?
ROS inducer: 21.4

How did O=C(N/N=C/c1cccc(B(O)O)c1)c1ccccc1O do in these assays?
YB-1 expr inh: -0.134; ROS inducer: -8.7

Results for Cc1ccccc1NC(=O)CSc1nc2cc3ccccc3cc2[nH]1 ?
NOMO-1 viab: 115.5*; MITF inhib: -2.6

What do the screens show for `CSC1=N/C(=C\c2ccc(Br)cc2)C(=O)S1`?
NOMO-1 viab: 130.6*; YB-1 expr inh: -0.0818; ROS inducer: 17.6; PD-1 reversal: 1.5; MITF inhib: 2.7

What do the screens show for `C[C@@H]1CN([C@H](C)CO)C(=O)c2cccc(NC(=O)Nc3ccccc3)c2O[C@H]1CN(C)Cc1ccc(C(F)(F)F)cc1`?
NOMO-1 viab: 91.3*; YB-1 expr inh: -0.147; ROS inducer: 25.7; MITF inhib: 46.1

Results for COCCN1C(=O)/C(=C/c2cn(CC(=O)OC)c3ccccc23)C(=O)N(c2ccccc2)C1=O ?
NOMO-1 viab: 28.1; YB-1 expr inh: 0.0336; ROS inducer: 93.0*; PD-1 reversal: 1.3; MITF inhib: -5.1

How did O=C(CSc1nc2ccccc2[nH]1)Nc1cccc2ccccc12 do in these assays?
NOMO-1 viab: 12.8; ROS inducer: -15.1; PD-1 reversal: -2.3; MITF inhib: 39.7

What do the screens show for `COc1ccc(S(=O)(=O)N(C)C[C@H]2Oc3ccc(NS(=O)(=O)c4c(C)noc4C)cc3CC(=O)N([C@H](C)CO)C[C@H]2C)cc1`?
NOMO-1 viab: 5.9; YB-1 expr inh: -0.26; ROS inducer: 7.9; PD-1 reversal: -1.8; MITF inhib: 4.3

What do the screens show for `C[C@@H]1CN([C@H](C)CO)C(=O)Cc2cc(NS(=O)(=O)c3ccccc3)ccc2O[C@@H]1CN(C)C(=O)Nc1ccc2c(c1)OCO2`?
NOMO-1 viab: 9.1; YB-1 expr inh: -0.45; ROS inducer: 6.6; PD-1 reversal: -0.6; MITF inhib: -1.1

What do the screens show for `Cc1ccc(-c2cc(C(F)F)n3ncc(C(=O)NCc4ccco4)c3n2)cc1`?
NOMO-1 viab: 24.6; ROS inducer: 110.8*; PD-1 reversal: -4.9; MITF inhib: -28.3

Results for Cc1onc(-c2ccccc2)c1-c1ccnn1C(=O)c1ccc(Cl)cc1 ?
ROS inducer: -15.7

What do the screens show for `COc1ccc(NC(=O)N(C)C[C@H]2Oc3ccc(NS(=O)(=O)c4ccc(OC)cc4)cc3CC(=O)N([C@H](C)CO)C[C@H]2C)cc1`?
NOMO-1 viab: 13.1; YB-1 expr inh: -0.0129; ROS inducer: 81.4*; PD-1 reversal: 2.1; MITF inhib: -2.7

What do the screens show for `COc1ccc(S(=O)(=O)Nc2ccc3c(c2)CC(=O)N([C@@H](C)CO)C[C@@H](C)[C@@H](CN(C)Cc2ccc(C(F)(F)F)cc2)O3)cc1`?
NOMO-1 viab: 94.8*; YB-1 expr inh: 0.454; ROS inducer: 15.8; PD-1 reversal: 0.3; MITF inhib: 37.1

Results for COC(=O)CCCCCCC(=O)N/N=C/C1=CC[C@H]2C[C@@H]1C2(C)C ?
YB-1 expr inh: 0.558; ROS inducer: 14.2

What do the screens show for `O=C(NCc1ccccn1)c1cnn2c(C(F)(F)F)cc(-c3cccs3)nc12`?
NOMO-1 viab: 23.3; ROS inducer: 59.6; PD-1 reversal: -8.4; MITF inhib: -16.5

How did C[C@H](CO)N1C[C@H](C)[C@H](CN(C)Cc2ccc(Cl)c(Cl)c2)Oc2ccc(NC(=O)CCC(F)(F)F)cc2CC1=O do in these assays?
NOMO-1 viab: 53.5; YB-1 expr inh: 0.14; ROS inducer: 150.7*; PD-1 reversal: 0.4; MITF inhib: -0.9

What do the screens show for `COC1=CC(=O)OC1C(O)C(O)C(OC(C)=O)c1ccccc1` (configuration not stated)?
NOMO-1 viab: 10.4; YB-1 expr inh: 0.0967; ROS inducer: -10.6; PD-1 reversal: 0.3; MITF inhib: 2.5
